# KCNQ2 block: blocks the rat KCNQ2 potassium channel; 310,000 compounds, 1.1% hits; CHO-K1 KCNQ2, FluxOR thallium flux, 20 min; active compounds read low; B-score at 10 µM; O88943;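 active = fluorescence ratio B-score at most minus 3 library SDs, with starting brightness B-score within 2 library SDs, cut at about -5.5 in these data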
# Target sequence (O88943 whole entry, looked up): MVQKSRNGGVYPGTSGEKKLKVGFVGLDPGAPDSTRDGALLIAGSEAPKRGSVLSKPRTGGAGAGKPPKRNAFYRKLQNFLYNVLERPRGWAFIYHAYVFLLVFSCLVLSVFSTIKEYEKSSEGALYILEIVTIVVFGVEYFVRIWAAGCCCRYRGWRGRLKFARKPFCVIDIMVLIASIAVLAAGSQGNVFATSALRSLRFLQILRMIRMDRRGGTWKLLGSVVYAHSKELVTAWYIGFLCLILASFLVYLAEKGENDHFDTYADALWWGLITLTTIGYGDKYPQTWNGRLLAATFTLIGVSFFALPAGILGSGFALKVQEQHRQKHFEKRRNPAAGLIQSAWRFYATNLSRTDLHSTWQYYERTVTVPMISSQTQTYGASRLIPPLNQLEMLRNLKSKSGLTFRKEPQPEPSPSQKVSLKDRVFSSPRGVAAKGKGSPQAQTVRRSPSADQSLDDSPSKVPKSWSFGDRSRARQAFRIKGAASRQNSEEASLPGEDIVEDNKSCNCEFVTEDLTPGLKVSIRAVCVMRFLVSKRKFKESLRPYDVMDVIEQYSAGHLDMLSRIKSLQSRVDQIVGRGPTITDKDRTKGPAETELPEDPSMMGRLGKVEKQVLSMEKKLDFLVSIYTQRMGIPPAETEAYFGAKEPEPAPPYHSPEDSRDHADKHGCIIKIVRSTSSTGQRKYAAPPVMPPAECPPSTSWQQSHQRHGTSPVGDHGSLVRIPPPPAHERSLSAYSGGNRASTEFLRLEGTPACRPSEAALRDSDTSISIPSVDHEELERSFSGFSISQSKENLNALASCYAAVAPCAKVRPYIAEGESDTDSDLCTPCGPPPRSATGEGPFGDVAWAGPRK
# KCNQ2 enhance: potentiators of rat KCNQ2 potassium channel; O88943; CHO-K1 KCNQ2, FluxOR thallium flux fluorescence; active compounds read high; B-score at 10 µM; 310,000 compounds, 0.54% hits; AID 2239;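 active = fluorescence ratio B-score at least 3 SD of library B-scores, with initial fluorescence B-score within 3 of them, cut at about 5.3 in these data; same plate scores as AID 2156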;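 note: B-score of peak minus minimum over baseline fluorescence ratio after K+ and Tl+ stimulus; positive B-score means potentiation of KCNQ2 with more thallium influx and brighter signal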
# Kir21 conf inh: confirmation of mouse Kir2.1 potassium channel inhibitors; Tl flux remaining, % of negative control (active compounds read low), % at 10 µM; 2,300 compounds, 41% hits; AID 2032; shares compounds with KCNQ2 enhance; Kir2.1-expressing cells, FluxOR thallium flux fluorescence; active compounds read low;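 active = Primary-screen hit whose thallium flux fell at least 3 control SD below untreated wells in both duplicates, with normal baseline fluorescence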;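 note: 0% = blank wells without stimulus and 100% = stimulated no-compound controls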
# HEK293 ctr: parental HEK293 activity in Kir2.1 inhibitor counter-screen. FluxOR signal as % of negative control (100 = no effect), % at 10 µM. parental HEK293 cells, FluxOR thallium flux fluorescence; 0% = unstimulated blank wells. 2,300 compounds, 19% hits. shares compounds with KCNQ2 enhance;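 active = dye signal at least 3 control SD above or below untreated wells in both duplicates, raw fluorescence within 3, either direction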;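 note: percent is based on the flux ratio of peak minus minimum fluorescence over baseline F0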
# CHO-K1 ctr: alters thallium flux in parental CHO-K1 cells, KCNQ2 counter-screen. shares compounds with KCNQ2 enhance. AID 2282. 1,200 compounds, 43% hits. FluxOR thallium flux fluorescence; zero = vehicle mean+3SD, 100% = vehicle-minus-blank window. activity increase over 3SD of controls, % at 10 µM;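 active = signal rise of at least 3 SD above the untreated control mean, in both duplicate wells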;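 note: counter screen of KCNQ2 potentiator hits so any rise reflects channel-independent effects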
# KCNQ1 sel pot: tests whether KCNQ2 potentiators also act on human KCNQ1; activation over 3SD threshold, % at 10 µM; 1,200 compounds, 28% hits; shares compounds with KCNQ2 enhance; CHO KCNQ1 stable, FluxOR thallium flux fluorescence; beyond 3SD, as % of vehicle-control signal;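 active = fluorescence ratio rise of at least 3 SD of vehicle wells above their mean, in both replicate wells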;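 note: 0% = vehicle mean plus 3 SD and 100% = vehicle minus unstimulated blank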
# KCNQ2 pot confirm: rat KCNQ2 channel potentiator confirmation; CHO-KCNQ2 cells, FluxOR thallium flux fluorescence; shares compounds with KCNQ2 enhance; 1,200 compounds, 68% hits; potentiation, less the hit threshold, % at 10 µM;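 active = fluorescence ratio rising 3 SD or more over the vehicle control mean in both replicates, plus primary screen hit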;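 note: peak minus minimum thallium fluorescence divided by baseline after K/Tl stimulus; 0% = vehicle mean plus 3 SD and 100% = vehicle minus unstimulated blank difference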
# Kir2-1 sel: tests whether KCNQ2 potentiators also affect mouse Kir2.1. shares compounds with KCNQ2 enhance. activity over 3SD threshold, % at 10 µM. 1,200 compounds, 2% hits. HEK293 Kir2.1, FluxOR thallium flux fluorescence;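 active = fluorescence ratio rise of at least 3 SD above the vehicle-control mean, seen in both replicates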;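 note: 0% = vehicle mean plus 3 SD and 100% = vehicle minus no-stimulus blank window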
# KCNQ2 W236L MoA: KCNQ2 potentiators acting on retigabine-insensitive rat KCNQ2 W236L mutant | CHO KCNQ2-W236L, automated patch clamp current | shares compounds with KCNQ2 enhance | AID 2558 | current increase over 3SD of negative controls (%), active compounds read high, % at 25 µM | 940 compounds, 10% hits;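 active = current increase at least 3 SD of the untreated controls above them in both duplicate recordings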
# * marks the source's active call; other numbers are inactive results; i = inactive; x = not tested or not shown. In the library only some 1.6% were active in any assay of this set; here they are far more common.
SMILES,KCNQ2 block,KCNQ2 enhance,Kir21 conf inh,HEK293 ctr,others
Cc1ccccc1Cn1nc(C)c(NC(=O)c2ccccc2)c1C,i,0.03,i,i,
COc1ccc(NC(=O)CSc2nc3ccccc3c(=O)n2CCCN2CCCCC2)c(OC)c1,i,x,62.5%*,i,
CCN(c1cccc(C)c1)S(=O)(=O)c1cc2c3c(c1)CCC(=O)N3CCC2,i,x,i,i,
CCOc1cc(N2CCOCC2)c(OCC)cc1NC(=O)Cc1cccc(OC)c1,i,10.4*,i,i,CHO-K1 ctr=36.0*;KCNQ1 sel pot=14.1*;KCNQ2 pot confirm=72.2*;Kir2-1 sel=-50.1;KCNQ2 W236L MoA=i
O=C(c1ccc(Cl)cc1)N1CCN(c2ncccn2)CC1,i,0.28,x,x,
O=c1[nH]sc2ccccc12,i,6.74*,i,i,CHO-K1 ctr=8.6*;KCNQ1 sel pot=-9.5;KCNQ2 pot confirm=-8.1;Kir2-1 sel=-44.8;KCNQ2 W236L MoA=i
CCCCN(S(=O)(=O)c1ccccc1)S(=O)(=O)c1ccccc1,-6.03*,-6.03,x,x,
CCCCn1c(N)c(N(CCOC)C(=O)COC(=O)CCOc2ccccc2)c(=O)[nH]c1=O,i,x,i,i,
CN(NS(=O)(=O)c1ccc(Cl)cc1)c1nc(C(F)(F)F)nc2ccccc12,i,x,x,x,
COc1ccc(C(=O)NC(C)C2CC3CCC2C3)c(OC)c1 (centres undefined),i,x,x,x,
O=C(N/N=C/C(Br)=C\c1ccccc1)c1cccs1,i,x,x,x,
CC(C)c1nnc(SCC(=O)NCCC2=CCCCC2)n1N,i,5.87*,i,i,CHO-K1 ctr=-17.2;KCNQ1 sel pot=2.2*;KCNQ2 pot confirm=23.5*;Kir2-1 sel=-20.8;KCNQ2 W236L MoA=2.6%*
CCOc1ccccc1NC(=O)C(OC(=O)c1ccccc1O)c1ccccc1 (centres undefined),i,x,x,x,
Cc1ccc(C2=NOC(C)(c3nnc(Cc4ccccc4)o3)C2)cc1 (centres undefined),i,0.95,x,x,
CCCCCCCCNC(C)C(O)c1ccc(SC(C)C)cc1 (centres undefined),i,6.84*,x,x,CHO-K1 ctr=-55.8;KCNQ1 sel pot=-20.1;KCNQ2 pot confirm=-46.2;Kir2-1 sel=-61.6
COCCNC(=O)c1ccccc1NC(=O)c1ccc(Cl)c(S(=O)(=O)Nc2ccc(C)cc2C)c1,i,x,x,x,
COc1ccc(C2CC(c3ccccc3)=NN2C(=O)CCCC(=O)O)cc1 (centres undefined),i,0.09,x,x,
C/C(=C\c1ccccc1)C(=O)Nc1ccc(S(=O)(=O)Nc2ncccn2)cc1,i,0.65,x,x,
C=CCn1c(=S)[nH]c2sc3c(c2c1=O)CCCC3,i,11.2*,i,297.5%*,CHO-K1 ctr=-3.7;KCNQ1 sel pot=-25.2;KCNQ2 pot confirm=63.4*;Kir2-1 sel=-24.6;KCNQ2 W236L MoA=i
CCN(C(=O)COC(=O)c1nn(-c2ccccc2)c(=O)c2ccccc12)C1CCS(=O)(=O)C1 (centres undefined),i,x,x,x,
CCCOc1cccc(-c2cc(C(=O)NN)c3ccccc3n2)c1,i,0.73,x,x,
Cc1cccc(NC(=O)NCc2ccc3c(c2)OCO3)c1,i,11.1*,i,i,CHO-K1 ctr=4.1*;KCNQ1 sel pot=-11.7;KCNQ2 pot confirm=20.1*;Kir2-1 sel=-40.5;KCNQ2 W236L MoA=i
CC(C)CC(=O)OCc1cn(-c2ccccc2)nn1,i,x,x,x,
CN(C(=O)CSc1ncnc2sc(-c3ccccc3)cc12)C1CCS(=O)(=O)C1 (centres undefined),i,19.8*,i,448.0%*,CHO-K1 ctr=0.0*;KCNQ1 sel pot=-19.0;KCNQ2 pot confirm=76.3*;Kir2-1 sel=-20.9;KCNQ2 W236L MoA=i
Cc1cccc(NC(=O)C2CC3CCC2C3)c1C (centres undefined),i,6.93*,i,i,CHO-K1 ctr=-22.8;KCNQ1 sel pot=-14.3;KCNQ2 pot confirm=13.5*;Kir2-1 sel=-28.7;KCNQ2 W236L MoA=i
SMILES,KCNQ2 block,KCNQ2 enhance,Kir21 conf inh,HEK293 ctr,others
O=S(=O)(NCc1ccc(Cl)cc1)c1cccc2cccnc12,i,0.01,x,x,
COc1ccc(-c2nc(CS(=O)CC(=O)NC3CCCc4ccccc43)c(C)o2)cc1OC (centres undefined),i,x,x,x,
COc1ccc(C(=O)Nc2ccc(N3CCN(C(=O)c4ccccc4C)CC3)cc2)cc1,i,1.15,x,x,
O=C(Cc1ccccc1)Nc1nc(-c2cccc([N+](=O)[O-])c2)cs1,i,1.4,x,x,
Cc1ccc(CS(=O)(=O)c2ncc(Cl)c(C(=O)Nc3ccc(OC(F)F)cc3)n2)cc1,i,0.85,x,x,
Nc1nccnc1C(=O)OCC(=O)Nc1ccc2[nH]c(=O)[nH]c2c1,i,0.11,x,x,
CCOc1ccccc1OCC(=O)NCCc1ccc(S(N)(=O)=O)cc1,i,x,x,x,
CC(C)(C)c1ccc(Oc2ccc(N)cn2)cc1,i,11.9*,i,67.5%*,CHO-K1 ctr=64.9*;KCNQ1 sel pot=-19.1;KCNQ2 pot confirm=73.3*;Kir2-1 sel=-34.0;KCNQ2 W236L MoA=i
O=C(NCCc1ccccc1)c1ccc2nc(-c3ccco3)c(-c3ccco3)nc2c1,i,0.57,x,x,
C[C@@H](NCCc1ccc(O)cc1)[C@@H](O)c1ccc(O)cc1,i,0.08,x,x,
Cc1cc(C)n(-c2ccc(C)c(Cl)c2)n1,i,x,x,x,
CCCOc1ccc(-c2c(C(=O)N/N=C/c3cccs3)nnn2-c2nonc2N)cc1,i,2.21,x,x,
COc1ccccc1NC(=O)c1ccc2nc(C)c(C)nc2c1,i,0.28,x,x,
CC(=O)c1ccc(N2CCN(C(=O)C3CCN(S(=O)(=O)c4cccs4)CC3)CC2)cc1,i,x,x,x,
CCOC(=O)CC1COCCN1Cc1cn(C)nc1-c1ccccc1F (centres undefined),i,0.03,x,x,
c1ccc(-c2csc3ncnc(N4CCOCC4)c23)cc1,i,x,x,x,
CCCCn1c(N)c(N(CCOC)C(=O)CN(C)S(=O)(=O)c2ccc(C)cc2)c(=O)[nH]c1=O,i,x,x,x,
COc1ccccc1/C=C(/CC(=O)NCc1ccccc1)c1nc2ccccc2s1,i,x,x,x,
CC(C)C(=O)Nc1ccc(NC(=O)c2ccc(COc3ccccc3)cc2)cc1,i,0.1,x,x,
COC(=O)c1ccccc1NC(=O)c1nc(S(=O)(=O)Cc2ccccc2)ncc1Cl,i,x,x,x,
Cc1nc2ccccn2c1C(=O)NC1CCCc2ccccc21 (centres undefined),i,0.63,x,x,
CC(=O)c1cccc(-n2nnnc2SCC(=O)Nc2cc(C)on2)c1,i,1.18,x,x,
CCn1cc(S(=O)(=O)N2CCc3ccccc3C2)cn1,i,0.39,x,x,
COc1ccc(C(=O)NN/C(C)=C/C(=O)c2ccccc2)cc1,i,0.97,x,x,
O=C(O)c1cc(-c2ccccc2)nn1CC1CC(c2cccnc2)=NO1 (centres undefined),i,1.3,x,x,
N#CC(c1ccc(O)cc1)c1ncc(C(F)(F)F)cc1Cl (centres undefined),i,2.23,47.5%*,i,
O=C(O)c1ccn2c(C(=O)c3ccc(Cl)cc3)c(-c3ccccc3)cc2c1,i,8.45*,i,i,CHO-K1 ctr=-6.5;KCNQ1 sel pot=-11.3;KCNQ2 pot confirm=15.5*;Kir2-1 sel=-25.0;KCNQ2 W236L MoA=i
O=C(O)COc1ccccc1/C=N/NC(=O)CSc1nc2ccccc2n1Cc1ccccc1Cl,i,2.33,i,73.0%*,
Cc1onc(-c2c(F)cccc2Cl)c1C(=O)NC(=S)NC1CCS(=O)(=O)C1 (centres undefined),i,x,x,x,
COC(=O)c1c(NC(=O)CCNCc2ccco2)sc2c1CCC2,i,0.39,17.5%*,i,
